From PubChem BioAssay
This is a sample that favours compounds with a hit; in the whole collection about 3.8% have one here.
rRNA inh HTS: inhibitors of bacterial rRNA selective over humanized ribosomes. E. coli WT GFP vs humanized-ribosome RFP mutants, fluorescence, 24 h; active compounds read low; DMSO median 0, no signal -100. GFP signal change (wild-type ribosome), % (test concentration not listed). 1.6% of 350,000 active. AID 720706;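 active = significant combined selectivity score with lowered wild-type GFP, culture density cut under 30%, mutant RFP and density less affected; inactive = any of these conditions unmet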
FGF22 binding: FGF22 (human) thermal shift binding; Q9HCT0; recombinant FGF22 thermal shift, SYPRO orange fluorescence; percent of sucrose octasulfate shift, DMSO zero; activity (Tm shift, normalised), % at 9.99 µM; 1.5% of 340,000 active; AID 651658;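 active = mean Tm shift, scaled 0 neutral to 100 positive control, at about 1.3% or above, every replicate too, limit read from the data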
Target sequence (Q9HCT0 whole entry, looked up): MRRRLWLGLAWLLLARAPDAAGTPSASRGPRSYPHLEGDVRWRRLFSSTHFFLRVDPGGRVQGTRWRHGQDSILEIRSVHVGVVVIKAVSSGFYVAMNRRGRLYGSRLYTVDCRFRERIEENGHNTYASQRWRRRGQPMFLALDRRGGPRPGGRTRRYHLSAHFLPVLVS
ADAM17 inh: ADAM17 inhibition, QFRET primary screen; 0.83% of 370,000 active; recombinant ADAM17, EDANS/DABCYL FRET peptide cleavage; inhibition, % at 6.95 µM;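 active = inhibition above the mean of compounds lying between control limits plus 3 SD, set per campaign, cut at about 8.5% in these data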
ADAM10 inh: inhibits human ADAM10; inhibition, % at 7 µM; recombinant ADAM10, EDANS/DABCYL FRET peptide cleavage, 3 h; AID 720582; O14672; 0.62% of 370,000 active;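 active = inhibition above a per-campaign cutoff equal to the mean of compounds falling between control-based bounds plus 3 SD, cut at about 20% in these data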
proKLK7 act: activates the human kallikrein-7 zymogen. purified proKLK7, EDANS-DABCYL substrate fluorescence; 100% is mature enzyme control, 0% vehicle. activation, % at 7 µM. 0.9% of 370,000 active. AID 652039;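 active = activation above the mean of all tested compounds plus 3 SD, computed per campaign excluding outliers beyond control limits, cut at about 13% in these data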
Target sequence (P49862 whole entry, looked up): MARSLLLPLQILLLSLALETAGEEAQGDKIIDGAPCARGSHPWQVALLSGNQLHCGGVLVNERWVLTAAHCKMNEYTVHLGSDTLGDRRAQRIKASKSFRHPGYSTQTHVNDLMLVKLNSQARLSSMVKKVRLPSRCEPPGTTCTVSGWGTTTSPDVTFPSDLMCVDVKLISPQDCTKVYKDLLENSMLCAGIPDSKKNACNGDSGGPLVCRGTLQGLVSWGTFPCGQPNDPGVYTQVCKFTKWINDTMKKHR
ADAM10 ctr: counter-screen for ADAM17 exosite inhibitors: inhibitors of human ADAM10; shares compounds with ADAM17 inh; recombinant ADAM10, EDANS/DABCYL FRET peptide cleavage, 3 h; inhibition, % at 6.95 µM; 47% of 2,900 active;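 active = mean inhibition over the triplicate runs exceeds the activity threshold set in the earlier primary screen, cut at about 20% in these data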
ADAM17 confirm: confirmation of inhibitors of human ADAM17. shares compounds with ADAM17 inh. recombinant ADAM17, EDANS/DABCYL QFRET peptide cleavage. inhibition, % at 6.95 µM. 65% of 2,900 active;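 active = mean inhibition across replicates above the hit cutoff set in the primary screen, cut at about 8.5% in these data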
Numbers stand for hits; n = inactive; x = no result given.

SMILES	rRNA inh HTS	FGF22 binding	ADAM17 inh	ADAM10 inh	proKLK7 act	ADAM10 ctr	ADAM17 confirm
C[C@@H]1CN([C@@H](C)CO)C(=O)c2cc(NC(=O)Nc3ccc(F)cc3)ccc2O[C@@H](C)CCCCO[C@H]1CN(C)Cc1ccncc1	n	n	x	x	x	x	x
CC(C)(C)c1ccc(-c2nnc(SCC(=O)Nc3ccccc3-c3ccccc3)n2Cc2ccco2)cc1	x	x	11	n	n	20	17
O=C(COc1nncc2ccccc12)Nc1c(F)c(F)c(F)c(F)c1F	n	n	n	n	n	x	x
COc1ccc(NC(=O)CN(C)S(=O)(=O)c2ccc3c(c2)CCCN3C(C)=O)cc1	n	n	n	n	n	x	x
O=C(Nc1ccc(Cl)cc1)N1CCCN(Cc2ccc(F)cc2)C1	x	x	10.1	n	n	n	10.7
Nc1ccc(C(=O)N/N=C/c2cn(Cc3ccccc3F)c3ccccc23)cc1	n	n	n	n	n	x	x
Cc1cc(C(=O)Nc2cccc3c2O[C@H](CN(C)C(=O)NC2CCCCC2)[C@@H](C)CN([C@H](C)CO)C3=O)n(C)n1	n	n	x	x	x	x	x
COc1ccc(NC(=S)N(CCN2CCOCC2)C2CCN(C(C)=O)CC2)cc1Cl	n	n	n	n	n	x	x
COc1ccc2c3c(n(C)c2c1)[C@H](CO)N(CC1CC1)CC31CCN(C(=O)CN2CCOCC2)CC1	n	n	x	x	x	x	x
COc1ccccc1CCn1cnc(-c2ccccc2)c1CC(C)C	n	n	8.7	n	n	n	9.1
O=C(NCC(c1ccc(F)cc1)N1CCOCC1)c1ccc(Br)o1 (centres undefined)	x	x	11	n	n	n	11
Nc1nc(Nc2cccc(C(F)(F)F)c2)nc(C(F)(F)F)n1	x	x	15	n	n	23	16
Cc1ccc(S(=O)(=O)Nc2cccc3c2O[C@H](CN(C)Cc2ccc(Oc4ccccc4)cc2)[C@H](C)CN([C@H](C)CO)C3=O)cc1	n	x	x	x	x	x	x
CCCNC(=O)N1CC2(CN(C(=O)COC)C2)c2c(n(C)c3cc(OC)ccc23)[C@H]1CO	n	n	x	x	x	x	x
Cc1ccccc1CN1C(=O)c2ccccc2Sc2ccc(C(=O)NCCN3CCOCC3)cc21	n	n	n	n	n	x	x
CCCc1c(-c2ccc(F)cc2F)ncn1Cc1cccc(-c2ccccc2)c1	n	n	16	n	n	n	n
O=C(Nc1ccccc1)c1cc(C2CCCCN2S(=O)(=O)c2ccccc2)on1 (centres undefined)	n	n	11.6	n	n	n	n
CCCn1c(CCNc2nc(-c3cccc(Br)c3)cs2)nc2ccccc21	n	n	11	n	n	n	11
C[C@H]1CN(C)C(=O)c2cccc(N(C)C)c2O[C@H]1CN(C)C(=O)OC(C)(C)C	n	x	x	x	x	x	x
C=CCNC(=S)NNC(=O)CSc1nc2ccccc2s1	n	n	11.1	n	n	n	n
Fc1cccc(Cc2noc(CN3CCSCC3)n2)c1	n	n	n	n	n	x	x
O=c1oc2c3c4c(cc2s1)CCCN4CCC3	x	x	n	n	n	x	x
COC(=O)c1ccccc1NC(=O)CSc1nc(Nc2ccccc2)nc(N2CCOCC2)n1	n	n	8.7	n	n	n	9.1
O=C(C1CCC1)N1CC(=O)N2[C@H](CO)[C@@H](c3ccc(C#Cc4cccc(F)c4)cc3)[C@H]2C1	n	x	x	x	x	x	x
